In PubChem BioAssay (NCI):
Compounds without any hit were thinned out: in the full panel of roughly 79,000, 15% have a hit. Activity calls are given as the source filed them. Cut-off read from the data, not from the text of the source: active = growth inhibition above about 70%; inactive = the rest.

Tests used:
[1] = NCI Yeast Anticancer Drug Screen. Data for the rad52 strain (AID 147);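 note: 0% = growth of vehicle-treated control cultures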; settings: S. cerevisiae rad52 mutant growth inhibition, hits give high values
How it was run: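 DNA repair-defective yeast; compound exposure; growth scored against vehicle controls.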

[2] = NCI Yeast Anticancer Drug Screen. Data for the wt1 strain (AID 149);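 note: 0% = growth of vehicle-treated wt1 cultures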; settings: S. cerevisiae wt1 strain (SPY 50644) growth inhibition, hits give high values
How it was run: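 Vehicle-normalised growth inhibition; strain wt1; compound exposure.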

[3] = NCI Yeast Anticancer Drug Screen. Data for the rad50EPP+ strain (AID 151);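 note: 0% = growth of vehicle-treated control cultures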; settings: S. cerevisiae rad50 mutant strain, hits give high values
How it was run: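 rad50EPP+ yeast treated with test compounds. Readout: growth vs vehicle control.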

[4] = NCI Yeast Anticancer Drug Screen. Data for the mgt1 strain (AID 153); settings: S. cerevisiae mgt1 mutant growth inhibition, hits give high values
How it was run: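 Growth inhibition relative to vehicle controls was scored for the mgt1 yeast strain after compound exposure.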

[5] = NCI Yeast Anticancer Drug Screen. Data for the rad50 strain (AID 155);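 note: 0% = growth of vehicle-only cultures of the same strain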; settings: S. cerevisiae rad50 strain growth inhibition, hits give high values
How it was run: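 A DNA repair-deficient yeast mutant serves as the test organism; compound-induced growth inhibition is calculated against vehicle-treated cells.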

[6] = NCI Yeast Anticancer Drug Screen. Data for the mec2-1 strain (AID 157); settings: S. cerevisiae mec2-1 strain, hits give high values
How it was run: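 Growth inhibition is read against vehicle-treated controls after compound exposure of the mec2-1 yeast strain, which is defective in DNA damage repair or cell cycle control.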

[7] = NCI Yeast Anticancer Drug Screen. Data for the rad14 strain (AID 159);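 note: 0% = growth of vehicle-treated control cultures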; settings: S. cerevisiae rad14 strain growth inhibition, hits give high values
How it was run: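 Vehicle-treated cultures served as the baseline for growth inhibition of a DNA repair-mutant yeast strain exposed to each compound.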

[8] = NCI Yeast Anticancer Drug Screen. Data for the sgs1 mgt1 strain (AID 161);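 note: 0% = growth of cultures given vehicle only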; settings: S. cerevisiae sgs1 mgt1 strain, hits give high values
How it was run: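 Growth of a repair-deficient yeast mutant was monitored after compound treatment and expressed as inhibition relative to vehicle-treated cultures.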

[9] = NCI Yeast Anticancer Drug Screen. Data for the CLN2oe strain (AID 163);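 note: 0% = growth of vehicle-only control cultures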; settings: S. cerevisiae CLN2oe strain, hits give high values
How it was run: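 Compound-treated yeast; growth vs vehicle ctrl = % inhibition. Genetically altered strain (cell-cycle control).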

[10] = NCI Yeast Anticancer Drug Screen. Data for the cln2 rad14 strain (AID 165);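 note: 0% = growth equal to vehicle treated cultures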; settings: S. cerevisiae cln2 rad14 strain, hits give high values
How it was run: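 Growth inhibition, relative to vehicle-treated controls, is the read-out. The test organism is a yeast strain with defined genetic alterations, cln2 rad14.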

[11] = NCI Yeast Anticancer Drug Screen. Data for the bub3 strain (AID 167); settings: S. cerevisiae bub3 mutant strain, hits give high values
How it was run: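 Inhibition values come from growth of compound-treated mutant yeast normalised to vehicle-treated controls.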

[12] = NCI Yeast Anticancer Drug Screen. Data for the wt2 strain (AID 169);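 note: 0% = growth of vehicle-treated yeast cultures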; settings: S. cerevisiae wt2 strain growth inhibition, hits give high values
How it was run: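 Compound exposure of yeast; growth compared with vehicle controls; inhibition reported.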

[13] = NCI Yeast Anticancer Drug Screen. Data for the mlh1 strain (AID 171);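 note: 0% = growth of vehicle-treated control cultures of the same strain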; settings: S. cerevisiae mlh1 strain growth inhibition, hits give high values
How it was run: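 Compounds are applied to a genetically altered yeast strain, and its growth is compared with that of vehicle-treated cultures to give percent inhibition.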

[14] = NCI Yeast Anticancer Drug Screen. Data for the sgs1 strain (AID 173);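 note: 0% = growth of vehicle-only control cultures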; settings: S. cerevisiae sgs1 mutant, hits give high values
How it was run: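 Compounds applied to genetically altered yeast; growth compared with vehicle-treated cultures to give % inhibition.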

[15] = NCI Yeast Anticancer Drug Screen. Data for the mlh1 rad18 strain (AID 175); settings: S. cerevisiae mlh1 rad18 strain growth inhibition, hits give high values
How it was run: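 Cells of a genetically altered yeast strain, deficient in DNA damage repair, were treated with compound. Their growth was then compared with that of vehicle-treated cultures to give inhibition.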

[16] = NCI Yeast Anticancer Drug Screen. Data for the rad18 strain (AID 177); settings: S. cerevisiae rad18 mutant growth inhibition, hits give high values
How it was run: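 Compounds are applied to a repair-deficient yeast strain, and growth is compared with that of vehicle-treated cultures to give percent inhibition.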

[17] = at 5.0 µM (retest, dose inferred, filed as 0.5)
[18] = at 50.0 µM (retest, dose inferred, filed as 5.0)

Measured: growth inhibition

O=Nc1c(NO)ccc2nn(-c3ccccc3)nc12
inactive: [1]; at 1.2 µM 29% | [1]; at 3.7 µM 68% | [2]; at 1.2 µM 12% | [2]; at 3.7 µM 27% | [3]; at 1.2 µM 22% | [3]; at 3.7 µM 33% | [3]; at 11.0 µM 51% | [3]; at 33.0 µM 65% | [3]; at 100.0 µM 66% | [4]; at 1.2 µM -1% | [4]; at 3.7 µM 24% | [5]; at 1.2 µM 12% | [5]; at 3.7 µM 42% | [5]; [17] 18% | [5]; at 50.0 µM 38% | [6]; at 1.2 µM 9% | [6]; at 3.7 µM 36% | [6]; [17] 1% | [7]; at 1.2 µM 7% | [7]; at 3.7 µM 31% | [8]; [17] 14% | [9]; at 1.2 µM 5% | [9]; at 3.7 µM 35% | [10]; [17] 37% | [11]; at 1.2 µM 3% | [11]; at 3.7 µM 45% | [11]; [17] 1% | [12]; at 1.2 µM 25% | [12]; at 3.7 µM 41% | [13]; at 1.2 µM 6% | [13]; at 3.7 µM 30% | [14]; at 1.2 µM 61%
active: [1]; at 11.0 µM 98% | [1]; at 33.0 µM 98% | [1]; at 100.0 µM 98% | [2]; at 11.0 µM 96% | [2]; at 33.0 µM 98% | [2]; at 100.0 µM 96% | [4]; at 11.0 µM 98% | [4]; at 33.0 µM 98% | [4]; at 100.0 µM 99% | [5]; at 11.0 µM 96% | [5]; at 33.0 µM 97% | [5]; [18] 99% | [5]; at 100.0 µM 98% | [6]; at 11.0 µM 95% | [6]; at 33.0 µM 98% | [6]; [18] 99% | [6]; at 50.0 µM 88.5% | [6]; at 100.0 µM 97% | [7]; at 11.0 µM 97% | [7]; at 33.0 µM 98% | [7]; at 100.0 µM 98% | [8]; [18] 99% | [8]; at 50.0 µM 87.2% | [9]; at 11.0 µM 97% | [9]; at 33.0 µM 98% | [9]; at 100.0 µM 98% | [10]; [18] 99% | [10]; at 50.0 µM 89.1% | [11]; at 11.0 µM 95% | [11]; at 33.0 µM 98% | [11]; [18] 99% | [11]; at 50.0 µM 90.4% | [11]; at 100.0 µM 97% | [12]; at 11.0 µM 96% | [12]; at 33.0 µM 99% | [12]; at 100.0 µM 98% | [13]; at 11.0 µM 97% | [13]; at 33.0 µM 98% | [13]; at 100.0 µM 98% | [14]; at 3.7 µM 79% | [14]; at 11.0 µM 98% | [14]; at 33.0 µM 99% | [14]; at 100.0 µM 98% | [15]; [17] 77% | [15]; [18] 98% | [15]; at 50.0 µM 91.5% | [16]; at 1.2 µM 79% | [16]; at 3.7 µM 90% | [16]; at 11.0 µM 97% | [16]; at 33.0 µM 97% | [16]; at 100.0 µM 97%

S=C(S)NN1CCOCC1
active: [1]; at 1.2 µM 84% | [3]; at 1.2 µM 96% | [3]; at 3.7 µM 80% | [3]; at 11.0 µM 86% | [3]; at 33.0 µM 84% | [3]; at 100.0 µM 89% | [5]; at 1.2 µM 87% | [5]; [17] 89% | [5]; at 50.0 µM 85.2% | [6]; at 1.2 µM 80% | [6]; at 50.0 µM 97.8% | [8]; [17] 92% | [8]; [18] 91% | [8]; at 50.0 µM 77.2% | [10]; [17] 83% | [10]; at 50.0 µM 87.5% | [11]; [17] 85% | [11]; [18] 70% | [11]; at 50.0 µM 96% | [13]; at 100.0 µM 72% | [14]; at 1.2 µM 84% | [15]; [17] 94% | [15]; [18] 92% | [15]; at 50.0 µM 86.8% | [16]; at 1.2 µM 87% | [16]; at 100.0 µM 72%
inactive: [1]; at 3.7 µM 68% | [1]; at 11.0 µM 35% | [1]; at 33.0 µM 38% | [1]; at 100.0 µM 50% | [2]; at 1.2 µM 43% | [2]; at 3.7 µM 29% | [2]; at 11.0 µM 35% | [2]; at 33.0 µM 51% | [2]; at 100.0 µM 60% | [4]; at 1.2 µM 52% | [4]; at 3.7 µM 39% | [4]; at 11.0 µM 30% | [4]; at 33.0 µM 21% | [4]; at 100.0 µM 18% | [5]; at 3.7 µM 57% | [5]; at 11.0 µM 29% | [5]; at 33.0 µM 23% | [5]; [18] 66% | [5]; at 100.0 µM 28% | [6]; at 3.7 µM 60% | [6]; [17] 65% | [6]; at 11.0 µM 32% | [6]; at 33.0 µM 28% | [6]; [18] -4% | [6]; at 100.0 µM 35% | [7]; at 1.2 µM 33% | [7]; at 3.7 µM 36% | [7]; at 11.0 µM 34% | [7]; at 33.0 µM 42% | [7]; at 100.0 µM 52% | [9]; at 1.2 µM 57% | [9]; at 3.7 µM 31% | [9]; at 11.0 µM 29% | [9]; at 33.0 µM 27% | [9]; at 100.0 µM 42% | [10]; [18] 22% | [11]; at 1.2 µM 69% | [11]; at 3.7 µM 59% | [11]; at 11.0 µM 31% | [11]; at 33.0 µM 7% | [11]; at 100.0 µM 8% | [12]; at 1.2 µM 64% | [12]; at 3.7 µM 31% | [12]; at 11.0 µM 26% | [12]; at 33.0 µM 34% | [12]; at 100.0 µM 31% | [13]; at 1.2 µM 63% | [13]; at 3.7 µM 30% | [13]; at 11.0 µM 30% | [13]; at 33.0 µM 34% | [14]; at 3.7 µM 47% | [14]; at 11.0 µM 39% | [14]; at 33.0 µM 54% | [14]; at 100.0 µM 50% | [16]; at 3.7 µM 67% | [16]; at 11.0 µM 67% | [16]; at 33.0 µM 50%

CCOP(=O)(OCC)C(Cc1ccccc1)N=C(c1ccccc1)c1ccccc1 (stereo unspecified)
active: [1]; at 33.0 µM 91% | [1]; at 100.0 µM 98% | [2]; at 33.0 µM 95% | [2]; at 100.0 µM 98% | [3]; at 33.0 µM 81% | [3]; at 100.0 µM 94% | [4]; at 33.0 µM 86% | [4]; at 100.0 µM 98% | [5]; at 33.0 µM 96% | [5]; at 50.0 µM 98.6% | [5]; at 100.0 µM 98%
inactive: [1]; at 1.2 µM -21% | [1]; at 3.7 µM -16% | [1]; at 11.0 µM 4% | [2]; at 1.2 µM -18% | [2]; at 3.7 µM -28% | [2]; at 11.0 µM -5% | [3]; at 1.2 µM 8% | [3]; at 3.7 µM 12% | [3]; at 11.0 µM 44% | [4]; at 1.2 µM 16% | [4]; at 3.7 µM -6% | [4]; at 11.0 µM 10% | [5]; at 1.2 µM -12% | [5]; at 3.7 µM -7% | [5]; [17] 12% | [5]; at 11.0 µM 27% | [5]; [18] 7% | [6]; at 1.2 µM 18% | [6]; at 3.7 µM 8%
